# Source: PubChem BioAssay
# D1 antag = human D1 dopamine receptor antagonism; P21728; HEK293 TREx D1 cells, calcium flux, dopamine EC80; stronger effect = lower value; activity change, negative = inhibition, % at 10 µM; 360,000 tested, 3.2% active; in the data active = activity change below about -30%; note: % is set by controls: 0 for no effect and ±100 for the full control effect
#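 Using tetracycline-induced force-coupled D1 Hek293 cells and a calcium dye, signals were followed for 180 s after compound, then for 180 s after EC80 dopamine, to detect inhibitors.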
# TRHR agonist-1 = activates the human TRH receptor. P34981. TRHR cells, calcium flux fluo-8, FDSS agonist mode. activation, % at 2 µM. 360,000 tested, 0.18% active. AID 493084; note: 0% is about no effect
# Target sequence (P34981 whole entry, looked up): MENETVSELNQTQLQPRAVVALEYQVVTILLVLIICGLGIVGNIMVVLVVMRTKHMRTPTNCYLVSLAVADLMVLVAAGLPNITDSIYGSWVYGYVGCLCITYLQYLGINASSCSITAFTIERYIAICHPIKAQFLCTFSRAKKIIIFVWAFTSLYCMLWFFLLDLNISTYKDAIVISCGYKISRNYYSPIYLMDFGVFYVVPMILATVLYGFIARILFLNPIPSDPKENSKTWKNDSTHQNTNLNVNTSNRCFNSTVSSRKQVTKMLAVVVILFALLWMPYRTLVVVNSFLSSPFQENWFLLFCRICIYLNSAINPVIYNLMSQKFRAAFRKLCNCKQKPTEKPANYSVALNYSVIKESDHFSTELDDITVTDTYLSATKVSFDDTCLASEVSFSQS
#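 TRHR-expressing cells loaded with fluo-8 calcium dye; 23 nL library compound pin-transferred, kinetic FDSS fluorescence (Ex 480/Em 530) recorded about 180 s for agonist-induced calcium release, before a 10 nM TRH EC20 addition for potentiator mode.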
# TRHR enhancer-1 = allosteric enhancers of human TRH receptor | P34981 | TRHR cells, fluo-8 calcium fluorescence, EC20 TRH enhancement | enhancement, % at 2 µM | 360,000 tested, 0.66% active | AID 493056; in the data active = enhancement above about 30%; note: 0% is about no effect
#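 TRHR-expressing cells loaded with fluo-8 calcium dye were read kinetically (ex 480/em 530) during compound addition, then stimulated with an EC20 of TRH (10 nM final). Enhancement of the Gq-mediated intracellular calcium response was scored.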
# D1 potentiator = human D1 dopamine receptor positive modulation; potentiation, % at 10 µM; HEK293 TREx D1 cells, calcium flux, dopamine EC20 potentiation; 360,000 tested, 0.036% active; P21728; in the data active = potentiation above about 30%; note: 0% is about no effect
# D1 agonist = agonists of human D1 dopamine receptor; P21728; HEK293 T-REx D1 cells, calcium flux, agonist mode; activation, % at 2 µM; 360,000 tested, 1% active; AID 504660; note: 0% is about no effect
#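 Tetracycline-induced HEK293 TREx D1 cells, force-coupled to calcium signalling, were dye-loaded with a no-wash calcium kit. Compound was pin-added after a 10 s baseline. Fluorescence was read kinetically at 1 cycle/s for 180 s, with calcium rises flagged as agonism.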
# TRHR enhancer-2 = confirmation of human TRH receptor allosteric enhancers; 970 tested, under 10 active; AID 493076; shares compounds with TRHR enhancer-1; TRH receptor cell assay, enhancer confirmation qHTS; activity change, negative = inhibition, % at 46.1 µM; active = well fitted curve in the direction sought with a large enough effect; inconclusive = small, poorly fitted or top-dose-only effect, or another doubt; inactive = no such curve, though single readings can be large; an effect the other way counts as inactive or inconclusive;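 note: compound effect scored on response to added TRH at EC20 of 10 nM; 0% is about no effect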
# TRHR agonist-2 = confirmation of human TRH receptor agonists. shares compounds with TRHR enhancer-1. TRHR-expressing cells, agonist activation read-out. Potency, µM (top dose mostly 46.1 µM), inactives show top-dose activation, most hits filed as activators. 970 tested, 8% active. AID 493078; active = well fitted curve in the direction sought with a large enough effect; inconclusive = small, poorly fitted or top-dose-only effect, or another doubt; inactive = no such curve, though single readings can be large; an effect the other way counts as inactive or inconclusive; note: potency is the fitted concentration of half-maximal effect; 0% is about no effect; nearly all actives have a fitted effect of over 75% in size
# * marks the source's active call; other numbers are inactive results; ? = inconclusive; . = no result shown. A selection: hits, their analogues and other compounds. The true share with any hit is near 4.7%. Cut-off read from the data, not from the text of the source, unless noted: active = activation above about 30%; inactive = the rest.
SMILES,D1 antag,TRHR agonist-1,TRHR enhancer-1,D1 potentiator,D1 agonist,others
Cc1ccccc1-c1nc(CS(=O)CC(=O)N2CCC3(CC2)OCCO3)c(C)o1 (configuration not stated),6.7,-0.7,41.6*,-0.1,7.6,TRHR enhancer-2=-4.1;TRHR agonist-2=-0.6%
C=C(CC1CC(O)[C@]2(C)OC3CC4OC5C[C@]6(C)O[C@]7(C)CCC8OC9C[C@]%10(C)OC%11C(C)=CC(=O)OC%11CC%10OC9C[C@@H](C)C8OC7CC6O[C@]5(C)C/C=C\C4OC3CC2O1)C(=O)O (some centres not stated),7.6,-0.8,50.3*,-3.5,-1.7,TRHR enhancer-2=?;TRHR agonist-2=-0.4%
Cc1cccc(NC(N)=S)c1,4.4,-0.1,-5.6,5.6,1.1,
Cc1ccc(CNC(=O)CCCn2c(=O)c3sccc3n(CC(=O)Nc3c(C)cccc3C)c2=O)cc1,1.8,-1.9,-3.7,0.8,-2.3,
Cc1ccc(N2C(=O)CC(=O)NC2=O)c(C)c1,-2.7,1.0,109.2*,-0.1,1.0,TRHR enhancer-2=0.0;TRHR agonist-2=-0.7%
COc1ccc(NC(=O)CN2C(=O)C(C)N=C(c3ccccc3F)c3cc(Cl)ccc32)c(OC)c1 (configuration not stated),4.3,-1.1,0.4,6.1,1.4,
C[C@H]1C(=O)O[C@@H]2CCN3CC=C(COC(=O)[C@](C)(O)[C@]1(C)O)[C@H]23,18.8,1.1,42.6*,-2.4,-0.3,TRHR enhancer-2=-0.1;TRHR agonist-2=-0.7%
OC(CCNCCc1c[nH]c2ccccc12)C(F)(F)F (configuration not stated),-9.7,0.8,-1.4,-0.6,5.3,
COc1ccc(N=Cc2c(O)n(-c3ccc(C)cc3)c(=O)[nH]c2=O)cc1,1.8,0.3,51.1*,-0.9,2.0,TRHR enhancer-2=?;TRHR agonist-2=1.8%
CC(C)(C)N1C(=O)NC(=O)/C(=C\c2ccc3c(c2)CCN3CCCCl)C1=O,-32.4*,0.9,-1.3,-0.5,1.3,
O=C(CN1CC=C(c2ccccc2)CC1)NC(=O)NCc1ccccc1,-3.6,-0.9,61.6*,-4.0,4.6,TRHR enhancer-2=?;TRHR agonist-2=2.6%
O=c1[nH]c(=O)n(Cc2ccc(F)cc2)c(O)c1C=Nc1ccc(Cl)cc1,-1.2,1.4,-6.6,-5.0,3.5,
Cc1[nH]c2ccccc2c1CCNCc1cccnc1,1.9,0.0,5.0,-1.1,2.6,
O=C1C2CCN(CC2)C1Cc1ccccc1O (configuration not stated),16.9,0.5,5.6,0.1,3.8,
Cc1ccc2c(c1)C1CN(C)CCC1N2C(=O)Nc1cccc(C(F)(F)F)c1 (configuration not stated),.,2.1,8.6,-3.9,23.1,
CN1CC=C(/C=C/c2ccc(-c3ccccc3)cc2)CC1,-40.1*,0.4,-0.2,1.4,23.8,
CC(C)CCn1c(N)c(C(=O)OCC2CCCO2)c2nc3ccccc3nc21 (configuration not stated),-36.0*,0.0,-5.1,-3.0,-0.5,
CN1CCN(c2ccc(S(=O)(=O)C(F)(F)F)cc2[N+](=O)[O-])CC1,-8.5,1.3,43.1*,-8.2,6.7,TRHR enhancer-2=-4.3;TRHR agonist-2=8.3%
Cc1[nH]c2ccc(OCc3ccccc3)cc2c1CCN,8.1,0.2,1.4,-3.4,11.7,
CN1CC=C2C(C#N)=C(N)C(C#N)(C#N)C(c3ccncc3)C2C1 (configuration not stated),2.6,26.7,8.7,-4.2,15.8,TRHR enhancer-2=-4.4;TRHR agonist-2=?
Cc1ccc2c(c1)C(Cc1nc3ccccc3c(=O)n1-c1ccc(Br)cc1)C(=O)N2 (configuration not stated),13.5,-0.6,-1.2,4.7,1.3,
Cc1ccc(Cn2nnnc2CN2CCC(n3nnc4cc(C(F)(F)F)ccc43)CC2)cc1,-39.1*,0.9,-2.5,-3.0,1.4,
CC1(C)OC(c2ccccc2)=C/C(=C/C=C2C(=O)NC(=O)NC2=O)O1,-5.0,29.7,14.6,-1.1,52.1*,TRHR enhancer-2=-5.9;TRHR agonist-2=?
Cn1c(=O)n(C)c2cc(CNCCc3ccc(F)cc3)ccc21,2.2,0.8,-3.8,-1.1,7.6,
O=S(=O)(c1ccccc1)N1CCN2CCCC2C1 (configuration not stated),-15.1,1.0,56.5*,2.2,5.1,TRHR enhancer-2=0.0;TRHR agonist-2=-0.4%
SMILES,D1 antag,TRHR agonist-1,TRHR enhancer-1,D1 potentiator,D1 agonist,others
CC1CCC(C(C)C)C(OC(=O)Cn2c(COc3ccccc3)[n+](C)c3ccccc32)C1 (configuration not stated),22.3,-0.1,7.6,-6.3,41.0*,
c1cc2n(c1)-c1c(ccc3c1OCO3)CNC2c1ccc2c(c1)OCO2 (configuration not stated),2.8,0.9,3.2,-12.7,17.5,
O=C(NCCN1CCOCC1)c1ccc(Cl)nc1,18.2,74.9*,0.7,3.6,1.7,TRHR enhancer-2=5.5;TRHR agonist-2=0.5%
O=S1(=O)N(Cc2ccccc2)CCCN1Cc1cccc(Cl)c1,0.1,-0.7,-3.7,-0.8,7.4,
Cc1ccccc1Cn1cccc(C(=O)Nc2nc3ccccc3s2)c1=O,-7.5,0.3,27.4,-3.5,1.5,
CCC(C(=O)Nc1ccccc1F)N1C(=O)CN=C(c2ccccc2)c2ccccc21 (configuration not stated),-9.4,-0.6,5.6,-0.2,0.4,
Cc1ccccc1-c1nn2c(=O)cc(CN3CCN(C(=O)COc4ccccc4Cl)CC3)nc2s1,-34.8*,-0.3,11.4,-2.9,-1.8,
